Assay outcomes from PubChem BioAssay.
PAFAH1B3 FP inh – PAFAH1B3 (human) inhibition; recombinant PAFAH1B3, FP-rhodamine probe, fluorescence polarization; inhibition, % at 3.39 µM; AID 492972; 340,000 compounds, 0.28% hits;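 active means inhibition above the screen-wide average of all tested compounds plus 3 SD, cut at about 25% in these data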;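 further: 0% = enzyme with DMSO only and 100% = wells lacking PAFAH1B3 protein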
PAFAH1B2 inh – inhibitors of human PAFAH1B2; P68402; recombinant PAFAH1B2, FP-rhodamine activity probe, fluorescence polarization; inhibition, % at 3.39 µM; 340,000 compounds, 1.2% hits;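 active means inhibition above the mean of all tested compounds plus 3 SD, cut at about 24% in these data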;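 further: 0% = enzyme with DMSO and 100% = wells lacking PAFAH1B2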
PP5 primary – blocks human protein phosphatase 5 activity. P53041. purified PP5c, OMFP substrate fluorescence. inhibition, % at 6.7 µM. 320,000 compounds, 0.18% hits. AID 1987;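 active means inhibition above the campaign's mean inhibition across all tested compounds plus 3 SD, cut at about 9.5% in these data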;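 further: 0% = DMSO only and 100% = 100 µM cantharidin control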
PP1 inh – blocks human PP1-alpha phosphatase, a PP5 counter-screen; P62136; purified PP1alpha, OMFP fluorescence; inhibition, % at 6.7 µM; 320,000 compounds, 0.9% hits; AID 2235;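 active means inhibition above the mean inhibition of all tested compounds plus 3 SD, computed separately for each screening campaign, cut at about 15% in these data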
pPAFAH FP inh – inhibitors of human plasma PAF acetylhydrolase (pPAFAH) | Q13093 | recombinant pPAFAH, FP-rhodamine probe fluorescence polarization | inhibition, % at 3.39 µM | 330,000 compounds, 1.5% hits | AID 463082;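 active means inhibition above the mean inhibition across the screen plus 3 SD, cut at about 25% in these data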;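 further: inhibitors block binding of the rhodamine activity-based probe so polarization drops; 0% = enzyme with DMSO and 100% = wells lacking pPAFAH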
Target sequence (Q13093 whole entry, looked up): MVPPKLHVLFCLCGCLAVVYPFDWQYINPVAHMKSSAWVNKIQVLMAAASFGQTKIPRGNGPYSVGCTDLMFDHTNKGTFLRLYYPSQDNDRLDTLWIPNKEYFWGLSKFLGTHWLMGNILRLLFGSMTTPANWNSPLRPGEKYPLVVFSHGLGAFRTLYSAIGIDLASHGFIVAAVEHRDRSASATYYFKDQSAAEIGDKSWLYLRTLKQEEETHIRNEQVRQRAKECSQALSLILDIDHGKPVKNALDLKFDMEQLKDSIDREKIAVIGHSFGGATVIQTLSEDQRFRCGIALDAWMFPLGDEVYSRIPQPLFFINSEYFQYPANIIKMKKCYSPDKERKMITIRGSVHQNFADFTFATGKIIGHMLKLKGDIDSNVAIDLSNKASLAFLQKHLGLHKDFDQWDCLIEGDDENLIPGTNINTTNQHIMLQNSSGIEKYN
PAFAH2 inh – PAFAH2 (human) inhibition | Q99487 | recombinant PAFAH2, FP-rhodamine activity probe, fluorescence polarization | inhibition, % at 3.39 µM | 340,000 compounds, 0.99% hits;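 active means inhibition above the mean over all tested compounds plus 3 SD, cut at about 30% in these data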;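 further: inhibitors block probe labeling of enzyme so polarization drops; 0% = enzyme with DMSO and 100% = wells lacking PAFAH2 protein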
pPAFAH FP conf – pPAFAH (human) inhibition, confirmed; shares compounds with pPAFAH FP inh; recombinant pPAFAH, FP-Rh probe fluorescence polarization; inhibition, % at 3.39 µM; 2,300 compounds, 72% hits;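 active means mean inhibition of the triplicate above the hit cutoff set for the earlier primary screen, cut at about 25% in these data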;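 further: 0% = enzyme with DMSO and 100% = wells lacking pPAFAH enzyme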
PAFAH2 FP conf – confirmation of human PAFAH2 inhibitors; shares compounds with PAFAH2 inh; inhibition, % at 3.39 µM; AID 493030; 2,300 compounds, 65% hits; recombinant PAFAH2, FP-rhodamine activity probe, fluorescence polarization;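 active means mean inhibition over three repeats above a set limit taken from the earlier primary screen, cut at about 30% in these data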;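 further: inhibitor blocks binding of rhodamine activity probe so polarization falls; 0% = enzyme with DMSO and 100% = wells lacking PAFAH2 protein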
Active calls of the source: *. Rows were chosen to be rich in hits. Some 3.4% of all compounds tested hit in one or more screens of this group.

`COc1ccc2nc3oc(C(=O)N4CCC5(CC4)OCCO5)cc3cc2c1` gave PAFAH1B3 FP inh 7, PAFAH1B2 inh 2, PP5 primary 4, PP1 inh 2, pPAFAH FP inh 44*, PAFAH2 inh 4 and pPAFAH FP conf 36*.
Screening COc1cc([N+](=O)[O-])c2nc(C)ccc2c1[N+](=O)[O-] returned PAFAH1B3 FP inh 8, PAFAH1B2 inh 6 and PAFAH2 inh 2.
`COc1cccc(-c2sc3ccccc3c2-c2ccc(OCCN3CCOCC3)cc2)c1` gave PAFAH1B3 FP inh -4, PAFAH1B2 inh 4, pPAFAH FP inh 12 and PAFAH2 inh 6.
Screening CC[C@H](C)/C=C(C)/C=C/C1=CC2=C(Cl)C(=O)[C@@](C)(OC(C)=O)C(=O)C2=CO1 returned PAFAH1B3 FP inh 12, PAFAH1B2 inh 16, PP5 primary 1, PP1 inh 6, pPAFAH FP inh 79*, PAFAH2 inh 45* and pPAFAH FP conf 79*.
For COc1cc(/C=C2\C(=O)NC(=O)N(c3ccccc3)C2=O)cc(OC)c1O the results were PAFAH1B3 FP inh 10, PAFAH1B2 inh 5, PP5 primary 4, PP1 inh 13, pPAFAH FP inh 3 and PAFAH2 inh -1.
Screening CCc1cc(=O)oc2cc(OCC(=O)N3C[C@H]4C[C@@H](C3)c3cccc(=O)n3C4)c(Cl)cc12 returned PAFAH1B3 FP inh 8, PAFAH1B2 inh 4, PP5 primary 5, PP1 inh 2, pPAFAH FP inh 1 and PAFAH2 inh 6.
O=[N+]([O-])c1ccc(O)c([N+](=O)[O-])c1 was read as PAFAH1B3 FP inh 8, PAFAH1B2 inh 7, PP5 primary 0, PP1 inh -3, pPAFAH FP inh 2 and PAFAH2 inh 1.
`Cn1cc(C(=O)OCC(=O)NC2(C#N)CCCC2)c2ccccc21` gave PAFAH1B3 FP inh 3, PAFAH1B2 inh 0, PP5 primary 3, PP1 inh -2, pPAFAH FP inh 10, PAFAH2 inh 65* and PAFAH2 FP conf 49*.
Screening N#Cc1ccccc1Cn1cc(C(=O)c2cccs2)c2ccccc21 returned PAFAH1B3 FP inh 2, PAFAH1B2 inh -3, PP5 primary 1, PP1 inh 0, pPAFAH FP inh 72*, PAFAH2 inh -4 and pPAFAH FP conf 75*.
Screening O=C(COC(=O)Cc1ccccc1)NCCNC(=O)COC(=O)Cc1ccccc1 returned PAFAH1B3 FP inh 4, PAFAH1B2 inh 6, PP5 primary -1, PP1 inh 0, pPAFAH FP inh 3 and PAFAH2 inh -1.
`Cc1ccc(-n2c(C)cc(/C=C3/C(=O)NC(=O)N(Cc4ccco4)C3=O)c2C)cc1` gave PAFAH1B3 FP inh 1, PAFAH1B2 inh -3, PP5 primary 0, PP1 inh 5, pPAFAH FP inh 11 and PAFAH2 inh 6.
`COc1ccc(/C=C2\C(=O)NC(=S)N(C)C2=O)cc1C` gave PAFAH1B3 FP inh 4, PAFAH1B2 inh 3, PP5 primary -1, PP1 inh -3, pPAFAH FP inh 0, PAFAH2 inh 35* and PAFAH2 FP conf 0.
Screening OCC#CC[N+]1(CC#Cc2ccccc2)CCOCC1 returned PAFAH1B3 FP inh 7, PAFAH1B2 inh 6, PP5 primary 1, PP1 inh -6, pPAFAH FP inh 4 and PAFAH2 inh -1.
`O=C(COC(=O)Cc1ccccc1)Nc1ccc(SC(F)F)cc1` gave PAFAH1B3 FP inh 18, PAFAH1B2 inh 2, PP5 primary 5, PP1 inh 2, pPAFAH FP inh 36*, PAFAH2 inh 2 and pPAFAH FP conf 29*.
For Nc1ncnc2c1ncn2[C@@H]1O[C@H](COP(=O)(O)CP(=O)(O)O)[C@@H](O)[C@H]1O the results were PAFAH1B3 FP inh 1, PAFAH1B2 inh 10 and PAFAH2 inh -3.
